Most compounds without a hit are left out; they make up all but 19% or so of the library.
TDP1 cell noCPT: qHTS for Inhibitors of human tyrosyl-DNA phosphodiesterase 1 (TDP1): qHTS in cells in absence of CPT; DT40 Tdp1-/- hTDP1 cells, no CPT, ATP luminescence, 48 h; AID 686978, 2013; hit rate 15% among 420,000; Potency, µM (titrated, usually from 46.2 µM), for the others: top-dose activity change, negative = growth inhibition, most hits filed as inhibitors; note: nearly all actives have a fitted effect of over 55% in size
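Camptothecin absent (DMSO only). Human TDP1-complemented DT40 knockout cells, 400 cells/well, 37 °C for minimum 48 hr; ATP measured via CellTiter-Glo, 30 min dark incubation, luminescence.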
RORgamma inh: inhibitors of mouse ROR gamma transcriptional activity. P51450. Drosophila S2 Gal4-RORgamma UAS-luciferase reporter, 20 h. Potency, µM (doses to about 53.6 µM), for the others: at the top dose activity change, negative = inhibition, most hits filed as inhibitors. hit rate 5.4% among 310,000. AID 2551; note: nearly all actives have a fitted effect of over 60% in size
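A Gal4/UAS one-hybrid system in insect cells: metallothionein-promoter Gal4–ROR gamma fusion plus Photinus luciferase reporter. Copper sulfate 700 uM final, 20 hr ambient incubation, luminescent detection after 10 min with reagent.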
Gal4-VP16 FLuc: counter-screen for ROR gamma inhibitors: Gal4-VP16 reporter; hit rate 3.5% among 310,000; Drosophila S2 Gal4-VP16 UAS-luciferase, luminescence, 20 h; Potency, µM (top dose mostly 53.6 µM), for the others: top-dose activity, negative = inhibition, usual class: inhibitors;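 note: Gal4-VP16 expression switched on by copper sulfate through the metallothionein promoter; nearly all actives have a fitted effect of over 50% in size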
TDP1 inh: TDP1 (human) enzyme inhibition; recombinant TDP1, AlphaScreen DNA substrate cleavage; Potency, µM (highest dose often 130 µM), for inactives: at the top dose activity change, negative = inhibition, hits mostly inhibitors; hit rate 0.28% among 350,000; AID 485290; note: nearly all actives have a fitted effect of over 40% in size
Target sequence (Q9NUW8 whole entry, looked up): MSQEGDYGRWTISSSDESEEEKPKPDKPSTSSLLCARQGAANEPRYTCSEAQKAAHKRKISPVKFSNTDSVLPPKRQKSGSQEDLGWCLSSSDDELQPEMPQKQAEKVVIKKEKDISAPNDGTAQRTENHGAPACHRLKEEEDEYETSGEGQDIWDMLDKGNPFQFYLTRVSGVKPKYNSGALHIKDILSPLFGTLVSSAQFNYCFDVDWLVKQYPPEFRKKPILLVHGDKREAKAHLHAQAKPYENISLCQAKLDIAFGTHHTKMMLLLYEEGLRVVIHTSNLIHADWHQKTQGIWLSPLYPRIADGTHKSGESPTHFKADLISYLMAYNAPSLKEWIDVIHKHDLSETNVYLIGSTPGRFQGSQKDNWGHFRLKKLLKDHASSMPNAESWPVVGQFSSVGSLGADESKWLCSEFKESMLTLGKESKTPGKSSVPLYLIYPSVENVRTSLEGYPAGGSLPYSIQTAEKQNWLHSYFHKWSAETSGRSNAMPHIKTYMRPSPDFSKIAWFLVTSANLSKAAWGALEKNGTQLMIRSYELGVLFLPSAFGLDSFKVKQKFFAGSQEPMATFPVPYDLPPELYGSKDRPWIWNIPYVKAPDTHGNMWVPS
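Recombinant E. coli-expressed Tdp1 (1 nM) preincubated with compound 15 min at RT, then 5'-biotin/3'-phosphotyrosine-FITC DNA substrate (15 nM) added for 5 min. AlphaScreen beads (10 ug/ml) added, 10 min RT; tyrosine-FITC cleavage read as signal loss.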
TDP1 cell CPT: growth inhibition of DT40 Tdp1-/-;hTDP1 cells with camptothecin (screen for TDP1 inhibitors); hit rate 12% among 420,000; AID 686979; chicken DT40 Tdp1-/-;hTDP1 cells + 20 nM CPT, ATP luminescence, 48 h; Potency, µM (highest dose often 46.2 µM), inactives show at the top dose activity change, negative = growth inhibition, hits mostly inhibitors; note: nearly all actives have a fitted effect of over 55% in size
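Chicken DT40 Tdp1-/- cells stably complemented with human TDP1 were seeded at 400 cells/well in medium containing 20 nM camptothecin, exposed to pin-transferred compounds, and grown at 37 °C for at least 48 hr. Viability was read as ATP luminescence.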
An asterisk follows results filed as active; ? = inconclusive; nt = no result shown; [ ] = another dose, or the depositor's remark. Calls come from the whole dose curve; as a rule, active = well fitted curve in the direction sought with a large enough effect; inconclusive = small, poorly fitted or top-dose-only effect, or another doubt; inactive = no such curve, though single readings can be large; an effect the other way counts as inactive or inconclusive. % is set by controls: 0 for no effect and ±100 for the full control effect; potency is the fitted concentration of half-maximal effect.

SMILES	TDP1 cell noCPT	RORgamma inh	Gal4-VP16 FLuc	TDP1 inh	TDP1 cell CPT
C=CCOC(=O)C1C(=O)CC(C)(O)C(C(=O)OCC=C)C1c1ccc(N(C)C)cc1 (stereo not given)	-4.2%	5.2%	4.5%	0.0%	-10.7%
CC(O)c1nc2ccccc2n1CCCc1ccccc1 (stereo not given)	-24.8%	3.4%	-0.1%	3.5%	18.4µM*
N#C/C(=C\C=C\c1ccccc1)C(=O)NCc1cccnc1	29.1µM*	-30.8%	19.4%	1.2%	25.9µM*
CC(C)Cn1c(=O)[nH]c2ccccc21	8.0%	0.0%	2.0%	2.3%	-2.3%
Cn1ccnc1C(=O)c1ccc(Cl)c(S(=O)(=O)N2CCOCC2)c1	-15.8%	6.6%	9.4%	nt	15.0%
CC(C)N(Cc1nc(-c2ccc(Cl)cc2)no1)C(=O)C12CC3CC(CC(C3)C1)C2	?	4.2%	-7.8%	0.0%	?
Cc1cc(N2CCN(c3ccccn3)CC2)n2cc(-c3ccccc3)nc2n1	18.4µM*	35.5%	14.8%	4.2%	20.6µM*
CCc1ccc(NCc2cc3cc4c(cc3n(CC(=O)Nc3ccc(OC)cc3)c2=O)OCO4)cc1	4.61µM*	nt	nt	3.8%	?
O=C(Nc1ccccc1F)c1ccc(OCc2ccccc2)cc1	-23.0%	1.0%	6.1%	-1.2%	-20.1%
CCOC(=O)C1CCN(C(=S)Nc2cccc(C)c2)CC1	4.1%	-40.8%	?	3.2%	1.3%
COc1ccccc1NC(=S)N(Cc1ccco1)Cc1cc2cc(C)cc(C)c2[nH]c1=O	10.3µM*	-7.9%	2.7%	4.1%	10.3µM*
CCn1nc(C(=O)OCC(=O)Nc2nc(-c3ccc(OC)cc3)cs2)c2ccccc2c1=O	?	?	-3.4%	2.3%	?
C[C@H](CO)N1C[C@H](C)[C@H](CN(C)S(=O)(=O)c2ccc(Oc3ccccc3)nc2)OCc2cnnn2CCCC1=O	-9.1%	nt	nt	nt	?
Cc1ccc2ccc[n+](Cc3ccccc3)c2c1	9.2µM*	nt	nt	1.3%	16.4µM*
Cc1ccn2c(=O)c(NC(=O)COc3ccccc3)c(C)nc2c1	4.2%	nt	nt	nt	-1.1%
OCCNCc1cc(Br)ccc1OCc1ccc(Cl)cc1	29.1µM*	27.5%	-9.0%	5.2%	20.6µM*
Cn1c(NC(=O)C[n+]2cc(-c3ccc(Cl)cc3)n3c2CCC3)cc(=O)n(C)c1=O	?	14.3%	-3.2%	5.5%	-25.5%
CCOc1cc(C(=O)N2CCc3c([nH]c4ccccc34)C2c2ccccc2)cc(OCC)c1OCC (stereo not given)	5.8µM*	nt	nt	5.4%	6.51µM*
CC(=O)Nc1ccc(Nc2cc(C)nc3c(-c4ccc(Cl)cc4)c(C)nn23)cc1	?	11.2µM*	7.08µM*	-2.7%	?
Cc1cn([C@H]2C[C@H](O)[C@@H](CNC(=O)[C@H](N)Cc3cscn3)O2)c(=O)[nH]c1=O	-25.1%	nt	nt	nt	0.7%
CCOC(=O)c1c(-c2ccc(C)cc2)csc1NC(=O)c1ccc(N2C(=O)CCC2=O)cc1	-23.1%	26.5%	11.4%	-5.5%	-4.4%
CCCNC(=O)c1ccc(S(=O)(=O)c2ccc(OC)cc2)c([N+](=O)[O-])c1	4.11µM*	-1.6%	-17.9%	nt	5.17µM*
c1ccc(COc2cccc(CNCc3ccccn3)c2)cc1	-14.9%	11.2µM*	-18.7%	-2.7%	?
Cc1nc2ccc(NC(=O)c3ccc(Cl)c(NC(=O)c4cccs4)c3)cc2s1	20.6µM*	21.5%	-8.9%	1.0%	?
CCOC(=O)CC(=O)CSc1ccc2nnc(-c3ccc(C)cc3)n2n1	-27.4%	-3.2%	6.9%	6.0%	-20.6%
SMILES	TDP1 cell noCPT	RORgamma inh	Gal4-VP16 FLuc	TDP1 inh	TDP1 cell CPT
CCN(CC)C(=O)c1cccc(-c2csc(C(O)(c3ccccc3)C(F)(F)F)n2)c1 (stereo not given)	16.4µM*	nt	nt	nt	?
COc1ccccc1CNC(=O)CCc1c(C)c2ccc(OC)c(C)c2oc1=O	-22.7%	nt	nt	7.4%	?
CCNc1ccc(C(=O)OCC)cc1NC(=O)c1cccc(N(C)C)c1	2.59µM*	0.7%	22.0%	3.2%	3.26µM*
CCOC(=O)N1CCN(C(=O)C[C@@H]2C[C@@]3(C(=O)OCC)CCC=C3N(Cc3cccc4ccccc34)C2=O)CC1	16.4µM*	nt	nt	nt	?
c1coc(-c2cc3nc(NC4CCCCC4)ccn3n2)c1	20.6µM*	nt	nt	nt	?
CCOc1ccc2oc(=O)cc(CN3CCOCC3)c2c1	-2.5%	-9.8%	0.5%	nt	14.6%
CN(C(=O)c1ccc(C#N)cc1)c1nnc(-c2ccccn2)s1	-8.3%	2.5%	-5.7%	-0.7%	-7.5%
O=C1Nc2ccccc2/C1=C/C(=O)c1cccs1	8.2µM*	?	?	13.7%	6.51µM*
Cc1csc(NC(=O)c2cc([N+](=O)[O-])cc([N+](=O)[O-])c2)n1	23.1µM*	?	2µM*	-7.6%	?
O=C1C(=O)N(C/C=C/c2ccccc2)c2ccccc21	0.581µM*	5.6%	7.1%	nt	0.92µM*
COc1cc(OC)cc(C(=O)NC(=S)NCc2ccco2)c1	?	5.01µM*	11.2µM*	4.0%	?
N#C/C(=C\c1cccc([N+](=O)[O-])c1)C(=O)NCc1cccnc1	20.6µM*	?	?	0.0%	20.6µM*
CCCc1cc(C(=O)N2CCCC(N3CCN(c4ccccc4C)CC3)C2)n(C)n1 (stereo not given)	?	3.5%	15.4%	5.0%	16.4µM*
COc1ccc(C)cc1NC(=O)c1cc(S(=O)(=O)N2CCC(C)CC2)ccc1F	20.6µM*	nt	nt	-2.6%	16.4µM*
CN(c1ccc(O)cc1)S(=O)(=O)c1ccc2ccccc2c1	?	-15.1%	-16.3%	0.4%	12.3%
Cc1nc(NC(=O)c2ccc(OCC(C)C)cc2)sc1Cc1ccc2c(c1)OCO2	16.4µM*	?	?	2.7%	?
CC(=O)c1c(C)n([O-])c2ccc(C)cc2[n+]1=O	-18.9%	4.9%	4.6%	2.1%	-25.3%
Oc1cccc(/C=N/Nc2cccc3cccnc23)c1	?	7.08µM*	?	8.5%	?
O=C(Nc1ccc2c(c1)OCCO2)c1ccc(Cl)cc1	20.6µM*	-13.9%	-22.1%	nt	?
COc1cccc(-c2ccc(C3=CC(=O)CC(C)(C)C3=O)cc2)c1OC	20.6µM*	nt	nt	nt	?
O=C(Nc1ccccc1N1CCCC1)c1ccc([N+](=O)[O-])cc1Cl	?	-27.7%	-3.2%	11.0%	?
Cc1ccc(-n2cc(CN3CCC(CO)(Cc4ccccc4)CC3)cn2)cc1	nt	3.9%	3.6%	nt	nt
Cc1nn(C)c2c1c(-c1ccccc1)cc(=O)n2Cc1ccc(F)cc1Cl	?	nt	nt	0.6%	-25.4%
